# Test results reported in PubChem BioAssay AID1628 (Sanford-Burnham Center for Chemical Genomics, 2009).
# Screen size: about 190,000 compounds; about 930 (0.49%) were called active. This is one part of the list. Potency and affinity values are given separately. Unmarked numbers belong to inactive results.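 How the source made its calls: active means z-score of insulin promoter reporter brightness in nuclei below -3 at 5 µM, with at least 500 cells counted; inconclusive means wells with under 500 cells, flagged as toxic or sparse; inactive means the rest.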
# Assay: decrease of insulin promoter-GFP reporter – imaging, high-content screening, mouse beta cells (AID 1628)
# Settings: MIN6 insulin promoter GFP reporter, at 5 µM, hits give low values
row,Structure (SMILES),z-score
1,CCC(C)(C)n1nnnc1C(c1ccccc1)N1CCN(C2CCCC2)CC1 (configuration not stated),-4.27 (active)
2,CC1Cc2ccccc2N1S(=O)(=O)c1cccs1 (configuration not stated),-6.66 (active)
3,Cc1oc(C)c2c(=O)ccc3c(c12)OC(N)=C(C#N)C3c1ccc(F)cc1 (configuration not stated),3.56
4,CCCCn1nc(-c2ccccc2)c2nc3ccccc3nc21,3.11
5,COc1ccccc1C(=O)NNC(=O)C(=O)NC(C)(C)C,3.28
6,Nc1c(C(=O)N/N=C/c2cccnc2)oc2nc(-c3ccccc3)cc(-c3ccco3)c12,4.08
7,O=C(CCSc1ccc(Cl)cc1)NN=C1CCCCCC1,3.37
8,CC1CCN(C(=O)CNS(=O)(=O)c2ccc(Br)s2)CC1,3.37
9,CCc1c(C(=O)Nc2ccncc2)csc1C,-4.62 (active)
10,COc1cccc(-c2cc(C(=O)Nc3ccc4c(c3)OCCO4)c3ccccc3n2)c1,-4.93 (active)
11,CCNC(=S)NS(=O)(=O)c1ccc(Cl)cc1,-3.8 (active)
12,CCCCN1C(=O)C2(NNc3ccccc3O2)c2ccccc21 (configuration not stated),4.38
13,COCCNC(=O)/C(=C/c1ccccc1Cl)c1ccccc1,-5.46 (active)
14,CCc1cc(C(=O)OC)c(NC(=O)CC2Sc3ccc(C(F)(F)F)cc3NC2=O)s1 (configuration not stated),3.33
15,Cc1cccc(N2CCCn3c2nc2c3c(=O)n(CCN3CCOCC3)c(=O)n2C)c1,-3.6 (active)
16,O=C(NC1CC1)C1CCCN1C(=O)NC1CCCCC1 (configuration not stated),2.65
17,COc1ccc(/C=C(\C#N)C(=O)OCC(=O)Nc2c(C)cccc2C(C)C)cc1,3.36
18,CC(=O)Oc1ccc(OC(C)=O)c(SCCCCCCl)c1,-3.45 (active)
19,Cc1cc(/C=C2\SC(=S)NC2=O)c(C)n1-c1ccc(O)cc1,3.66
20,COc1ccc(C(c2nnnn2Cc2ccccc2)N2CCN(c3nc4ccccc4s3)CC2)cc1 (configuration not stated),-5.01 (active)
21,CCCN1C(=O)S/C(=C/c2ccc(N3CCOCC3)o2)C1=O,14.8
22,N#CCc1nc(CSc2nc3ccccc3s2)cs1,4.03
23,COc1cc2c3nnc(-c4ccc(F)cc4)c-3cn(Cc3ccccc3)c2cc1OC,3.81
24,N#CC(C#N)=C1C=C2C=C(N3CCOCC3)CCC2CC1 (configuration not stated),15.6
25,C(=C/c1nccc2c1[nH]c1ccccc12)/c1ccc2c(c1)OCO2,10.6
26,O=C(/C=C/c1cn(CC(O)CN2CCCCC2)c2ccccc12)c1cccs1 (configuration not stated),4.58
27,CCCCC1=CC2=C(c3ccco3)C(=O)C(C)(OC(=O)c3ccc(OC)cc3)C(=O)C2=CN1CC(C)C (configuration not stated),4.34
